# Paper PMC4336329 (PLoS ONE, 2015)
# In all, about 310,000 compounds went through this assay and about 14,000 (4.5%) showed an effect of 50% or more. Effects have a minus sign here. This is one part of a sample in which strong results are shown more often than they occur.
# Target: human ether-à-go-go-related gene (hERG) potassium channel (human, UniProt Q12809)
# Experiment: primary screen, population patch clamp on CHO cells stably expressing hERG; higher = less effect of the substance
# 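Note: peak tail current of the secondary pulse compared with the same well before compound.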
# Sequence of human ether-à-go-go-related gene (hERG) potassium channel (Q12809 whole entry, looked up): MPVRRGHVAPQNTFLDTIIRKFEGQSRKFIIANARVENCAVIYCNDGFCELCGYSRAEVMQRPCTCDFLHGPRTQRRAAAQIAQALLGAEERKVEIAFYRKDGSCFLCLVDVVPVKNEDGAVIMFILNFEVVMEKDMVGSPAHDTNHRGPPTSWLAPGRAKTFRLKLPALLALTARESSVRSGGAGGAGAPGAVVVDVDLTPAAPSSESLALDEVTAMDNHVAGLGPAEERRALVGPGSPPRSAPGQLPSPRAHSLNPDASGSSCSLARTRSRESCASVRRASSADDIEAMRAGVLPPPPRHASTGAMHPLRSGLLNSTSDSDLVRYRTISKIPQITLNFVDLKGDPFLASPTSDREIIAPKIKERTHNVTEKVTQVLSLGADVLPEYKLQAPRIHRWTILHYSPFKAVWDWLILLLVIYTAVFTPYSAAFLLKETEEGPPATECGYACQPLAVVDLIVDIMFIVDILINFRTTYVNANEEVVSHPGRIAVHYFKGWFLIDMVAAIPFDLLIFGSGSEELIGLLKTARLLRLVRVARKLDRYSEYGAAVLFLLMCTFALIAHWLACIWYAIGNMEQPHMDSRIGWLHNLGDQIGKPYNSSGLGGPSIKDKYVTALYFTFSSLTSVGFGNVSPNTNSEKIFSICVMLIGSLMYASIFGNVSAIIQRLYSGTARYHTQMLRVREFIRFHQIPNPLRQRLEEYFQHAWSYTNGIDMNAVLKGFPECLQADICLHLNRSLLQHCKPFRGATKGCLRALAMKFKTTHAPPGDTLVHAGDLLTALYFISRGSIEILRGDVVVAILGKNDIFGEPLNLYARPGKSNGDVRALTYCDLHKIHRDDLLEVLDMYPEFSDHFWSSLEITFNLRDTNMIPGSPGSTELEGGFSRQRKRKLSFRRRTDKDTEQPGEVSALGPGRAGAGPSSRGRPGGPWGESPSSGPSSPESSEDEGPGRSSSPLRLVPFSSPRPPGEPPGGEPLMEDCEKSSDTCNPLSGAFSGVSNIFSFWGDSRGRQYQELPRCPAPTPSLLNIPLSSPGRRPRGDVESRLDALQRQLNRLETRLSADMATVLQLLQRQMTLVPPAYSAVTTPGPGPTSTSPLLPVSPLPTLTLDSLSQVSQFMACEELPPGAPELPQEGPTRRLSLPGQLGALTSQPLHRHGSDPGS
row,Compound,"hERG current change (%, negative = inhibition) at 10uM [%]"
1,CCCc1c(C)nc2ccc(OC)cc2c1SCCC(=O)O,10.4
2,CCc1ccccc1NC(=O)CN(C)C(=O)CSc1nc2cc(Cl)ccc2s1,17.8
3,OCCOCCn1c(C(CO)Nc2nc(-c3cccc(Br)c3)cs2)nc2ccccc21 (stereo not shown),-12.5
4,O=C(Nc1ccccc1)OCc1cn(-c2ccc(Cl)cc2)nn1,22.3
5,O=C(COC(=O)CC1SC(N2CCCC2)=NC1=O)Nc1c(F)c(F)c(F)c(F)c1F (stereo not shown),-12.6
6,CCCN1CCN(C(=O)c2oc3ccccc3c2NC(=O)C2CC2)CC1,-42.6
7,CCOC(=O)N1CCN(C(=O)CSc2ccc3nnc(-c4ccccn4)n3n2)CC1,-36
8,O=C(COC(=O)c1ccc(Br)o1)Nc1ncc([N+](=O)[O-])s1,10.6
9,Cc1ccc(C)c(NS(=O)(=O)c2ccc3c(c2)NC(=O)CCS3)c1,-15
10,CCN1C(=O)[C@H]2[C@@H](c3ccc(C)cc3)N3C(=O)N(c4ccccc4)C(=O)[C@@]3(CC)[C@H]2C1=O,3.81
11,CCc1ccc(CNC(=O)c2ccc(OC)c(OC3CCN(C(C)C)CC3)c2)nc1,-7.31
12,CC(C)(C)NC(=O)c1cnn2c1NC(c1ccc(F)cc1)CC2C(F)(F)F (stereo not shown),2.13
13,COc1ccccc1NC(=O)CSc1nc2nccnc2c(=O)n1Cc1cccs1,-69.9
14,O=C(Nc1ccc(Oc2cccnc2)cc1)C1CCN(Cc2cc(Cl)ccc2O)CC1,-45.9
15,O=[N+]([O-])c1ccc(N2CCNCC2)c(Cl)c1,-6.48
16,Cc1ccccc1C(=NCCCN(C)C)c1ccccc1C.Cl,-21.7
17,CC(C)(C)OC(=O)NCCc1nnc(SCC(=O)Nc2cccc(Cl)c2)o1,6.91
18,CC(=O)COC(=O)C1CCN(S(=O)(=O)c2cc([N+](=O)[O-])ccc2Cl)CC1,-51.8
19,Cc1ccc(-n2cc(CN3CCC(CO)(Cc4ccccc4)CC3)cn2)cc1,-65.1
20,Cc1nn(C)c(C)c1CN(Cc1nc(CCC(C)C)no1)C(C)C,13
21,CCN(C(=O)Nc1ccccc1)c1ccccc1,4.25

row,Compound,"hERG current change (%, negative = inhibition) at 10uM [%]"
1,CC(C)CC(=O)NC(=S)N1CCN(c2ccc([N+](=O)[O-])cc2Cl)CC1,-30.9
2,Cc1cc(C)nc(-n2nc(C)cc2NC(=O)CN2CCc3ccccc3C2)n1,-68.7
3,CC(C)c1ccc(C2N3CC4([N+](=O)[O-])CN2CC([N+](=O)[O-])(C3)C4(C)C)cc1 (stereo not shown),28.4
4,C/C(CC(=O)Nc1ccc(Cl)c(C(F)(F)F)c1)=N\NC(=O)c1cnccn1,-25.8
5,CCOc1ccc(S(=O)(=O)N2CCN(Cc3ccc4c(c3)OCO4)CC2)cc1Cl,-8.94
6,Cl.c1ccc(OCCOCCN2CCc3ccccc3C2)cc1,-42.8
7,O=C(COC(=O)CSc1ccc([N+](=O)[O-])cc1)NCCCc1ccccc1,4.5
8,O=C(NCCCN1CCN(c2cccc(Cl)c2)CC1)c1cccc(N2CCCC2=O)c1,-38
9,CCc1ccc(NC(=O)Cn2c(=O)n(CCC(=O)NC3CCN(Cc4ccccc4)CC3)c(=O)c3ccccc32)cc1,1.83
10,CCN1C(=O)C(=O)N(Cc2ccc(OC)c(F)c2)C1=O,15.1
11,COc1ccc(C(CNC(=O)c2oc3c(Cl)cccc3c2C)N2CCCC2)cc1 (stereo not shown),-50.9
12,CCOc1ccc(C2=CSC3=NCCN23)cc1[N+](=O)[O-],-75.5
13,Cc1cc(Cl)c(S(=O)(=O)N2CCCCCC2)cc1OCC(=O)NC1CCCCC1,-18.6
14,CC(=O)N1CCN(C(=O)COc2ccccc2C(=O)Nc2ccccc2)CC1,-53.2
15,Cn1c(CSc2nc3ccccc3s2)nnc1SCC(=O)NCc1cccnc1,-5.4
16,COc1ccc(CCNC(=O)Cn2nc(C)n3nc(-c4ccccc4)cc3c2=O)cc1OC,2
17,CCOc1ccc(Br)cc1C(=S)N1CCCC1,9.29
18,Cc1nc2ccccn2c1C(=O)NC1CCCC1,16.2
19,CCN1CCN(c2ccc(S(=O)(=O)N3CCCCC3)cc2NC(=O)COc2ccccc2)CC1,-66.6
20,Cl.NC(=NCc1ccccc1)NC(=O)c1nc(Cl)c(N)nc1N,-54.2
21,O=C(COC(=O)Cc1cn2ccsc2n1)NCc1ccc2c(c1)OCO2,-15.2

row,Compound,"hERG current change (%, negative = inhibition) at 10uM [%]"
1,CCOc1ccc(C(=O)COC(=O)CNC(=O)C2CCCCC2)cc1,-0.0501
2,Cc1ccc2c(c1)[C@@H]1CN(C)CC[C@@H]1N2S(=O)(=O)c1ccc([N+](=O)[O-])cc1.Cl,-75
3,O=c1c2cc(NC(=S)N3CCCCCC3)ccc2nc2n1CCCCC2,-43.9
4,Cc1cccc(/C(N)=N/OC(=O)COc2ccc(Cl)c(C)c2)c1,13.2
5,CCOC(=O)c1ccc2c(c1)n(CC)c(C)[n+]2CC.[I-],23.7
6,Cc1ccc(NC(=S)NC2CCCC2)cc1,4.64
7,CC1(C)CC(=O)C(N=Nc2ccc(OC(F)F)cc2)=C(O)C1,-57.6
8,O=C(O)C(Cc1ccccc1)N1C(=O)CCC1=O (stereo not shown),14.4
9,COc1ccc(Cl)cc1NC(=O)CSc1nnc(C)c(=O)n1N,2.48
10,CC(C)CCNC(=O)NC(=O)CSc1nnc(-c2ccccc2Br)o1,-5.73
11,Cc1ccc(-n2c(=O)[nH]c3c(oc4ccccc43)c2=O)cc1,-0.961
12,CCOC(=O)C1(CC2CC2)CCN(Cc2ccc(O)c(Cl)c2)CC1,-41.6
13,NC(=O)c1ccsc1NC(=O)CS(=O)(=O)c1ccc(F)cc1,-68.2
14,CN(Cc1cccs1)C(=O)c1ccc(S(=O)(=O)NCc2ccco2)cc1,-54.2
15,Cc1ccnc(SCCn2c(N3CCN(C)CC3)nc3c2c(=O)n(C)c(=O)n3C)n1,13.6
16,O=[N+]([O-])c1ccc(N2CCN(S(=O)(=O)c3ccccc3)CC2)cc1NCc1cccnc1,1.8
17,COc1ccccc1CN1CCCC(C(=O)c2ccccc2OC)C1 (stereo not shown),-47.2
18,CCCNC(=O)c1c(C)cc(=O)oc1C,-6.11
19,CCOC(=O)c1cnn(-c2ccccc2)c1NC(=O)CN1CCOCC1,16.1
